# An excerpt weighted towards active compounds, which were near 19% of everything screened.
# HT1080-NT tox: qHTS for induction of synthetic lethality in tumor cells producing 2HG: qHTS for the HT-1080-NT fibrosarcoma cell line; HT-1080-NT fibrosarcoma viability, CellTiter-Glo ATP luminescence, 48 h; Potency, µM (titrated, usually from 46.1 µM), without a hit: top-dose activity, negative = less viability, hits mostly cytotoxic; 1.6% of 360,000 active; AID 686970, 2013;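 note: NT is the 2HG producing partner of a matched IDH1 knockdown line; potency is the fitted concentration of half-maximal effect; 0% = DMSO-treated cells and -100% = media-only wells without cells; nearly all actives have a fitted effect of over 55% in size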
#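 A 48-hour cytotoxicity screen used HT-1080-NT cells plated 2 hours before compound delivery. ATP-based CellTiter-Glo luminescence measured viability, normalized to DMSO and no-cell controls.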
# IL-1B inflam inh: qHTS for Inhibitors of Inflammasome Signaling: IL-1-beta AlphaLISA Primary Screen | AID 743279, 2014 | activity change, % at 57.5 µM | 4.7% of 360,000 active | THP-1 LPS/ATP IL-1B secretion, AlphaLISA, 16 h; active compounds read low; in the data active = activity change below about -50%; inconclusive = mostly about -30% to -49%
#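 THP-1 cells pretreated 1 hr with compounds (up to 57.5 uM final), then stimulated with LPS (250 ng/mL final) plus ATP (1.25 mM final); secreted IL-1B measured by AlphaLISA after 16 hr, decreased signal indicating inhibition.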
# HT1080 IDH1KD tx: qHTS for induction of synthetic lethality in tumor cells producing 2HG: qHTS for the HT-1080-IDH1KD cell line; HT-1080 IDH1 knockdown viability, ATP luminescence, 48 h; Potency, µM (doses to about 46.1 µM), inactives show at the top dose activity, negative = toxicity, actives largely listed as cytotoxic; 2% of 360,000 active;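 note: potency is the fitted concentration of half-maximal effect; 0% = DMSO wells and -100% = cell-free medium wells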
#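 Using the IDH1-knockdown HT-1080 line run in the same batch and compound series as the NT line, viability after 48 h at 37 °C was determined by CellTiter-Glo luminescence and expressed as % activity.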
# DT40 TDP1 no CPT: qHTS for Inhibitors of human tyrosyl-DNA phosphodiesterase 1 (TDP1): qHTS in cells in absence of CPT | DT40 Tdp1-/- hTDP1 cells, no CPT, ATP luminescence, 48 h | Potency, µM (top dose mostly 46.2 µM), without a hit: at the highest dose activity change, negative = growth inhibition, most hits filed as inhibitors | 15% of 420,000 active; note: potency is the fitted concentration of half-maximal effect; nearly all actives have a fitted effect of over 55% in size
#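 Chicken DT40 Tdp1-/- cells complemented with human TDP1, screened without camptothecin (DMSO vehicle only), 400 cells/well. Compounds pin-transferred, cells incubated at 37 °C for at least 48 hr. Growth read as ATP-dependent luminescence (CellTiter-Glo, 30 min at RT).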
# DT40 TDP1 CPT: qHTS for Inhibitors of human tyrosyl-DNA phosphodiesterase 1 (TDP1): qHTS in cells in presence of CPT; AID 686979, 2013; 12% of 420,000 active; Potency, µM (series often up to 46.2 µM), without a hit: at the highest dose activity change, negative = growth inhibition, hits mostly inhibitors; chicken DT40 Tdp1-/-;hTDP1 cells + 20 nM CPT, ATP luminescence, 48 h; note: potency is the fitted concentration of half-maximal effect; nearly all actives have a fitted effect of over 55% in size
#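 Cell growth measured by CellTiter-Glo luminescence after a minimum 48 h, 37 C compound exposure with 20 nM CPT in Tdp1-knockout DT40 cells stably expressing hTDP1, seeded 400/well; qHTS titration format.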
# Starred values were filed as active, the others as inactive; ? = inconclusive; / = no result given; ! = not confirmed by another sample; [ ] = another dose, or the depositor's remark. Unless noted, calls come from the whole dose curve; as a rule, active = well fitted curve in the direction sought with a large enough effect; inconclusive = small, poorly fitted or top-dose-only effect, or another doubt; inactive = no such curve, though single readings can be large; an effect the other way counts as inactive or inconclusive. Unless noted, % is set by controls: 0 for no effect and ±100 for the full control effect.
SMILES,HT1080-NT tox,IL-1B inflam inh,HT1080 IDH1KD tx,DT40 TDP1 no CPT,DT40 TDP1 CPT
CCOc1ccc2nc(SCC(=O)Nc3ccc4[nH]c(=O)[nH]c4c3)[nH]c2c1,-0.3%,-12.2,-0.3%,3.0%,-1.9%
O=S1(=O)CCO[C@H]2Cc3ccccc3[C@H]2N1Cc1cccc(F)c1,-2.8%,14.9,-1.0%,-3.7%,20.6µM*!
C=CCSc1nc2sc3c(c2c(=O)[nH]1)CC(C)(CC)OC3 (configuration not stated),13.7%,-7.0,8.1%,?,?
CCOC(=O)c1nnn2c1nc(SCC(C)=O)c1ccccc12,-1.2%,6.0,3.5%,?,0.5%
Cc1ccc(NC(=O)CSc2nc3c(sc4ccccc43)c(=O)n2CCCC(=O)NC2CCCC2)cc1C,/,/,/,13.2%,-3.5%
COc1ccc(C(=O)NC(=O)COC(=O)C2COc3ccccc3O2)cc1 (configuration not stated),1.5%,9.7,5.0%,-24.5%,-14.4%
COc1cccc(-n2c(SCC(=O)Nc3cc(C)ccc3C)nc3c(oc4ccccc43)c2=O)c1,/,/,/,13µM*,?
CC(C)(C)NC(=O)NC(=O)COC(=O)C1CCN(S(=O)(=O)c2cccs2)CC1,-1.9%,28.8,8.3%,21.3%,-2.9%
COc1cc(SC#N)ccc1N=Cc1c(C)[nH]n(-c2ccc(Cl)cc2)c1=O,-14.6%,?,-9.3%,3.66µM*,2.59µM*
c1ccc(Cc2nnc(N3CCCCC3)c3ccccc23)cc1,-2.4%,-86.3*,?,?,-28.4%
CCN(CC(=O)NCc1ccc(F)cc1)S(=O)(=O)c1ccc(C)cc1,6.4%,9.3,4.1%,-2.1%,-20.8%
Cc1ccc(-c2nc(-c3ccccn3)no2)cc1,5.17µM*,0.0,6.51µM*,8.2µM*,7.31µM*
C=CCOC(=O)Nc1nc(CCNC(=O)OCc2ccccc2)c(C(=O)O)s1,6.6%,-5.0,19.3%,1.4%,11.7%
CCOC(=O)C1=C(C)NC(C)=C(C(=O)OCC)C1C(=O)OCC(=O)NC1CCCCC1,1.7%,?,-15.2%,23.1µM*,25.9µM*
CC1CCc2onc(C(=O)N3CCN(c4ccccc4)CC3)c2C1 (configuration not stated),/,/,/,-30.0%,-29.7%
CCCOc1ccc(C(O)C(CN2CCOCC2)c2ccccc2)cc1 (configuration not stated),-0.9%,-1.6,0.8%,-11.8%,9.8%
CCCNC(=O)CSc1nc(COc2ccccc2)nc2ccccc12,1.3%,-66.6*,11.8%,?,-1.5%
COc1cc(CC(=O)Oc2ccc3c(c2)OCO3)cc(OC)c1OC,1.4%,2.7,0.7%,?,?
CC(CNC(=O)c1nnc(Cc2ccc(F)cc2)o1)c1ccccc1 (configuration not stated),/,/,/,-26.6%,?
Cc1ccc(C)c(C(=O)COc2ccccc2[N+](=O)[O-])c1,-0.9%,-51.3*,?,10.3µM*,5.17µM*
COc1ccccc1CN1CC2(CCN(S(C)(=O)=O)CC2)C1,/,/,/,-13.1%,0.9%
Nc1ccc(C(=O)Nc2ccc(NC(=O)c3ccco3)c(O)c2)cc1,4.2%,-19.8,0.9%,16.4µM*,?
Cc1cc(C)n(/N=C/c2ccc(O)cc2)c(=O)c1C#N,16.0%,-2.8,17.6%,-17.5%,-22.0%

# Screening results (PubChem BioAssay)
